# From PubChem BioAssay AID1259415 (National Center for Advancing Translational Sciences (NCATS), 2018)
# About 18,000 (4.4%) of roughly 410,000 compounds were called active. Another 7% or so got no clear call; they are omitted. The list comes from a sample in which actives are over-represented; it also holds similar structures and randomly drawn compounds. Values without a mark were called inactive. Cut-off read from the data, not from the text of the source: active = activity change below about -60%; inconclusive = no clear call, values can overlap the other calls; inactive = above about -39%.
# Assay: qHTS Assay for inhibitors of the human cytomegalovirus (HCMV)
# Conditions: HFF cells, HCMV-luciferase reporter, 72 h; at 57.5 µM; hits give low values
# Outline: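 Two compound doses tested in HFFs infected with HCMV-luciferase, MOI 1 PFU/cell, 72 h at 37C. Lysate luminescence read with OneGlo; data normalized against buffer-only and 10uM Salinomycin inhibitor controls.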
# % is set by controls: 0 for no effect and ±100 for the full control effect.
row,SMILES,"activity change, negative = inhibition"
1,CC1(C)CC(=O)C=C(c2ccc(Cl)c(C(F)(F)F)c2)C1,-4.75%
2,CCc1cccc(NC(=O)c2cc(-c3ccccc3)n[nH]2)c1,46.1%
3,CCCCOCCCNC(=O)C[C@@H]1C[C@@]2(C(=O)OCC)CCCC=C2N(CCC2=CCCCC2)C1=O,22.8%
4,CC1CCCCN1S(=O)(=O)c1ccc(F)c(C(=O)Nc2ccccc2C(F)(F)F)c1 (configuration not stated),11%
5,CCCSc1nc2sc3c(c2c(=O)n1-c1cccc(Br)c1)CC(C)(C)OC3,-0.221%
6,CCOc1ccc(/C(O)=C2/C(=O)C(=O)N(Cc3cccnc3)C2c2ccc(N(C)C)cc2)c(C)c1 (configuration not stated),19.8%
7,COc1cccc(N2CCN(C(=O)CCCCCn3c(=O)[nH]c4ccccc4c3=O)CC2)c1,-7.41%
8,Cc1cccc(N2CCN(C(=O)c3oc(=O)c4ccccc4c3-c3ccccc3)CC2)c1C,4.74%
9,CC1CN(CCCOc2ccccc2-c2ccccc2)CC(C)O1 (configuration not stated),58.1%
10,CCCc1nn2c(=O)cc(COC(=O)c3ccc(NC(=O)C(C)Oc4ccccc4)cc3)nc2s1 (configuration not stated),-18.3%
11,Cc1cccc(NC(=S)N2CCC(O)CC2)c1C,-32.2%
12,Cc1ccccc1Nc1scc(-c2ccc(Br)cc2)[n+]1-c1ccccc1C,-68.6% (active)
13,O=C(c1ccc(Cl)cc1)c1ccc(OCC(O)CN2CCCCC2)cc1 (configuration not stated),-63.1% (active)
14,CC(=O)OC[C@@H]1CN(Cc2ccccc2)C[C@H](n2cnc3c(NCc4ccco4)ncnc32)O1,-0.673%
15,COc1ccc(S(=O)(=O)N2CCOCC2)cc1NC(=O)CSc1ncnc2ccccc12,-109% (active)
16,CCOc1ccc(C2C(C(=O)Nc3ccc(Cl)cc3)=C(C)Nc3nc(C(F)(F)F)nn32)cc1 (configuration not stated),-84.1% (active)
17,CN(CC(=O)NCc1cccnc1)S(=O)(=O)c1cc(Cl)ccc1Cl,-21.9%
18,CCc1ccc(N(CC)c2ncnc3nc[nH]c23)cc1,-84.7% (active)
19,COc1ccc(C)cc1N(CC(=O)N1CCC(C)CC1)S(=O)(=O)c1ccc(C)cc1,-13.7%

row,SMILES,"activity change, negative = inhibition"
1,CN1CCC(CN)(N2CCN(c3ccccc3)CC2)CC1,-78.1% (active)
2,COC(=O)c1cnc(Nc2cc(C)ccc2OC)c2ccccc12,-31.5%
3,CSc1nc(-c2ccccc2)nc(C(Cl)Cl)n1,-99.4% (active)
4,CCOc1ccccc1C(=O)NC1(C(F)(F)F)C(=O)Nc2c1c(=O)[nH]c(=O)n2-c1ccc(F)cc1 (configuration not stated),-8.54%
5,O=C(COc1ccc(S(=O)(=O)N2CCCC2)cc1[N+](=O)[O-])N1CCCCC1,-8.38%
6,Cc1cc2c(cc3c(SCc4cccc(Cl)c4)nnc(C)n32)o1,4.43%
7,O=C(Nc1ccc(F)cc1F)c1ccc2c(=O)n3c(nc2c1)CCCCC3,61.7%
8,COc1ccc(NC(=O)Nc2cccc(-c3noc(C)n3)c2)cc1,-15.1%
9,CSc1ccc(CCNC(=O)c2cc(C)nc3c2c(C)nn3-c2cccc(F)c2)cc1,30.7%
10,COc1ccc(S(=O)(=O)N2CCc3ccccc32)cc1C(=O)Nc1cc(S(C)(=O)=O)ccc1Cl,-62.7% (active)
11,O=C(COC(=O)c1cc(S(=O)(=O)N2CCOCC2)ccc1F)NC1CC1,-20.2%
12,CCCC(=O)N1CCN(c2nc3c(OC)ccc(C)c3s2)CC1,0.538%
13,COc1ccc(-c2nnc(SCC(=O)Nc3ccc(C(C)C)cc3)nc2-c2ccc(OC)c(OC)c2)cc1OC,2%
14,COC(=O)c1ccc(Cn2c(SCC(=O)N(C)c3ccccc3)nc3ccccc32)cc1,-6.59%
15,CC(=O)c1ccc(NC(=O)c2nc3nc(C)cc(C(F)F)n3n2)cc1,19.3%
16,CCOC(=O)[C@]12CCC=C1N(CCC1=CCCCC1)C(=O)[C@H](CC(=O)NCc1ccc(C)o1)C2,-0.404%
17,COc1ccccc1CNS(=O)(=O)c1ccc(C)cc1,-4.42%
18,COC(=O)c1ccc(NC(=S)NN2CCOCC2)cc1,35.3%
19,CCCOc1cccc(C(=O)NCCCNC(=O)c2cccnc2)c1,-8.85%

row,SMILES,"activity change, negative = inhibition"
1,NC(=O)c1ccc(NC(=O)COC(=O)c2c3c(nc4ccccc24)/C(=C\c2ccc4c(c2)OCO4)CCC3)cc1,-90.6% (active)
2,Cc1ccc(C(=O)NNC(=O)c2ccncc2)cc1S(=O)(=O)N1CCCCC1,-15.8%
3,O=C1CCC(=O)N1CCC(=O)N(C(=O)NC1CCCCC1)C1CCCCC1,14.3%
4,Cc1ccc(NC(=O)CN(C)C(=O)c2ccc(Cl)c(S(=O)(=O)NCc3ccco3)c2)cc1,-35%
5,CC(=O)N1CCc2c(sc(NC(=O)CCS(=O)(=O)c3ccc(C)cc3)c2C(N)=O)C1,5.61%
6,CCc1nn(CC(=O)Nc2cccc(C)c2C)c(=O)c2cc3sccc3n12,-1.56%
7,Cc1ccc(NC(=O)c2oc3ccccc3c2NC(=O)Cc2cccs2)cc1,14.9%
8,COc1ccc(N(C)C(=O)C2CCN(S(=O)(=O)c3cc(Br)cc4c3N(C(C)=O)CC4)CC2)cc1,8.13%
9,CC1=C(C)CC(C(=O)NC(C)CCc2ccccc2)C(C(=O)O)C1 (configuration not stated),16.1%
10,O=C(CSc1nnc(-c2cccs2)n1Cc1ccccc1)N1CCc2ccccc2C1,-10.6%
11,Fc1ccc(CN2CCc3nc(Nc4ccccc4)ncc3C2)cc1F,-18.4%
12,CCN(CCCNC(=O)c1ccc2c(c1)NC(=O)CN2C)c1cccc(C)c1,-95.1% (active)
13,CN(CC(=O)Nc1cccc(C(F)(F)F)c1)S(=O)(=O)c1cccs1,20.2%
14,Cc1ccc(Cl)cc1NC(=O)C1CCN(S(C)(=O)=O)CC1,22%
15,O=C(CSc1nnc(Cn2cnc3ccccc32)o1)c1ccccc1,-35.1%
16,CCn1cc(C(=O)NCCc2ccccc2)c(=O)c2cc(S(=O)(=O)N3CCCCCC3)ccc21,-9.08%
17,CC1(C)CCSC(/C=C/c2ccccc2)=N1,-97.3% (active)
18,O=C(c1ccc(N2CCOCC2)c([N+](=O)[O-])c1)N1CCN(S(=O)(=O)c2cccs2)CC1,5.8%
19,CC(=O)Nc1c(C)nn(-c2ccccc2)c1N1CCC(C(=O)Nc2cc(Cl)ccc2C)CC1,54.8%
